From PubChem BioAssay (NCI)
About 79,000 compounds went through this panel and 15% of them were active in at least one assay; those are over-represented in the sample as a whole. A number with no mark means an inactive call. Calls of active or inactive are those of the source. Rule as the data show it: active = growth inhibition above about 70%; inactive = the rest.

Tests used:
[1] = NCI Yeast Anticancer Drug Screen. Data for the rad50 strain (AID 155);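 also: 0% = growth of vehicle-only cultures of the same strain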; conditions: S. cerevisiae rad50 strain growth inhibition, active compounds read high
Outline: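 DNA repair mutant yeast, compound exposure, growth read-out; inhibition is taken relative to vehicle.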

[2] = NCI Yeast Anticancer Drug Screen. Data for the mec2-1 strain (AID 157); conditions: S. cerevisiae mec2-1 strain, active compounds read high
Outline: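 Vehicle-treated cultures served as reference for growth inhibition of compound-exposed mec2-1 yeast.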

[3] = NCI Yeast Anticancer Drug Screen. Data for the sgs1 mgt1 strain (AID 161);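 also: 0% = growth of cultures given vehicle only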; conditions: S. cerevisiae sgs1 mgt1 strain, active compounds read high
Outline: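 Test agents were incubated with a DNA-repair-mutant yeast strain. Growth was then read and compared against vehicle-treated controls.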

[4] = NCI Yeast Anticancer Drug Screen. Data for the cln2 rad14 strain (AID 165);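 also: 0% = growth equal to vehicle treated cultures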; conditions: S. cerevisiae cln2 rad14 strain, active compounds read high
Outline: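 Each compound was tested on cln2 rad14 yeast. Inhibition of growth was calculated against vehicle-exposed controls.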

[5] = NCI Yeast Anticancer Drug Screen. Data for the bub3 strain (AID 167); conditions: S. cerevisiae bub3 mutant strain, active compounds read high
Outline: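 In this screen, a yeast mutant lacking normal mitotic checkpoint function is challenged with compound. Relative growth versus vehicle gives the inhibition value.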

[6] = NCI Yeast Anticancer Drug Screen. Data for the mlh1 rad18 strain (AID 175); conditions: S. cerevisiae mlh1 rad18 strain growth inhibition, active compounds read high
Outline: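 Vehicle-treated cultures served as the reference for growth inhibition in a yeast strain carrying DNA damage repair alterations exposed to each compound.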

[7] = at 5.0 µM (retest, dose inferred, filed as 0.5)
[8] = at 50.0 µM (retest, dose inferred, filed as 5.0)

SMILES	growth inhibition [1, 7]	growth inhibition [1, 8]	growth inhibition ([1]; at 50.0 µM)	growth inhibition [2, 7]	growth inhibition [2, 8]	growth inhibition ([2]; at 50.0 µM)	growth inhibition [3, 7]	growth inhibition [3, 8]	growth inhibition ([3]; at 50.0 µM)	growth inhibition [4, 7]	growth inhibition [4, 8]	growth inhibition ([4]; at 50.0 µM)	growth inhibition [5, 7]	growth inhibition [5, 8]	growth inhibition ([5]; at 50.0 µM)	growth inhibition [6, 7]	growth inhibition [6, 8]	growth inhibition ([6]; at 50.0 µM)
NC(=S)C(=S)N/C=C/c1nc2ccccc2[nH]c1=O	-19%	98% (active)	89.8% (active)	-25%	99% (active)	92.7% (active)	-13%	97% (active)	91.7% (active)	-11%	98% (active)	89.3% (active)	-7%	99% (active)	90.7% (active)	-6%	98% (active)	89.4% (active)
Cc1cc(Cl)ccc1NC(=O)CC1SC(=NC(=O)c2ccccc2Cl)NC1=O (configuration not stated)	98% (active)	99% (active)	91% (active)	99% (active)	100% (active)	94.2% (active)	96% (active)	99% (active)	90.7% (active)	48%	99% (active)	92.4% (active)	98% (active)	99% (active)	91.5% (active)	98% (active)	99% (active)	92.2% (active)
CC(=O)OCc1cc(=O)n(C)c2c3c4c(cc12)c(C)cc(=O)n4CO3	87% (active)	99% (active)	85.6% (active)	69%	99% (active)	88.5% (active)	83% (active)	99% (active)	91.2% (active)	79% (active)	97% (active)	87.4% (active)	86% (active)	97% (active)	83.8% (active)	91% (active)	99% (active)	89.9% (active)
O=C1OC2(c3ccc(O)cc3Oc3cc(O)ccc32)c2c1c(-c1ccccc1)c(-c1ccccc1)c(-c1ccccc1)c2-c1ccccc1	26%	83% (active)	76.7% (active)	13%	52%	36.6%	14%	50%	39.9%	-10%	34%	-14.4%	-1%	59%	50.9%	6%	73% (active)	62.8%
CCOc1ccccc1/C=N/Nc1nnc(N/N=C/c2ccccc2OCC)c2ccccc12	0%	42%	44%	9%	64%	48.8%	-24%	38%	41.5%	-10%	58%	45.2%	-4%	54%	44.2%	7%	80% (active)	43.9%
CC(C)(C)c1ccc(C(=O)n2c(=S)oc3ccc(Cl)cc32)cc1	50%	85% (active)	65%	44%	91% (active)	61.4%	46%	92% (active)	81.8% (active)	39%	73% (active)	39.5%	43%	64%	59.5%	51%	88% (active)	63%
Clc1ccc(OCC2CO2)c(Cl)c1 (configuration not stated)	43%	93% (active)	96.6% (active)	-17%	40%	91.5% (active)	40%	82% (active)	92.2% (active)	5%	40%	86.5% (active)	6%	-7%	14.9%	16%	84% (active)	96.8% (active)
CCCCCCCCCCCCCCCCNCCCN(C)CCCN	-1%	98% (active)	88.5% (active)	-19%	98% (active)	93.5% (active)	2%	97% (active)	93.3% (active)	-26%	97% (active)	92% (active)	-26%	97% (active)	92.4% (active)	-68%	97% (active)	90.3% (active)
Cc1cc(-c2ccc(O)c(C)c2)ccc1O	13%	94% (active)	83% (active)	-15%	74% (active)	57.4%	0%	78% (active)	74.6% (active)	5%	60%	51.8%	23%	98% (active)	72.5% (active)	8%	91% (active)	71.5% (active)
